Screens as filed in PubChem BioAssay.
Most compounds without a hit are left out; they make up all but 11% or so of the library.
Lmaj promast: inhibitors of Leishmania major promastigote growth; inhibition, % at 10 µM; 200,000 compounds, 9% hits; Leishmania major promastigotes, resazurin fluorescence viability; AID 1063; in the data active = inhibition above about 50%;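 also: promastigotes grown with compound for 44 hours at 28 °C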
WT yeast gro inh: growth inhibition of WT yeast, mitochondrial fusion screen. mitochondrial fusion phenotypic screen, WT strain. 190,000 compounds, 2.1% hits. inhibition, % at 10 µM. AID 1362; in the data active = inhibition above about 58%; tested in S. cerevisiae
Autophagy mod: alters autophagy in cells | 190,000 compounds, 0.98% hits | MEF GFP-LC3 puncta imaging; test concentration mostly 10 µM | calls only at 10 µM (by protocol);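 active = percentage of spot-positive cells more than 3 SD above its plate mean, without a fluorescence outlier flag or 80% toxicity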;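 also: spot-positive cell cutoff set from DMSO-treated cells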
Insulin prom up: MIN6 insulin promoter up-regulation | MIN6 insulin promoter-GFP reporter, high-content imaging; hits give high values | z-score at 5 µM | 190,000 compounds, 0.3% hits | AID 1625;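 active = z-score above 3 at 5 µM with at least 500 cells counted in the well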
Insulin prom inh: TRM-6 insulin promoter activity inhibition | TRM-6 cells (human fetal islet line), insulin promoter-eGFP reporter, imaging; reporter expression induced with tamoxifen | inhibition, % at 2 µM | 130,000 compounds, 0.9% hits;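 active = inhibition above the mean plus 3 SD, with well images judged a real hit on visual review, cut at about 60% in these data, passing the limit was not always enough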
Starred values were filed as active, the others as inactive; i = inactive; · = no result given; + = active, no number.

SMILES	Lmaj promast	WT yeast gro inh	Autophagy mod	Insulin prom up	Insulin prom inh
CCOC(=O)/C(C#N)=C/c1cc2ccccc2nc1Cl	3.7	24.9	i	·	-7.1
Cc1ccc(NC(=O)CSc2ccc(-c3ccco3)nn2)cc1	11.7	-17.6	i	-0.45	-15.4
O=C(Nc1cc(F)cc(F)c1)c1ccc(NCCCN2CCCCCC2)c([N+](=O)[O-])c1	90.9*	7.5	i	·	0.0
COc1cc2c(cc1OC)CN(c1nc(-c3cccnc3)nc3ccccc13)CC2	36.5	33.7	i	-1.18	0.0
Cc1ccc(C2=NN(S(=O)(=O)c3ccccc3)C(c3ccccc3O)C2)cc1 (centres undefined)	97.0*	84.1*	i	1.32	-323.1
CCN1C(=O)/C(=C/C=C2/Sc3ccc4ccccc4c3N2CCO)SC1=S	65.1*	8.3	i	-0.37	-178.6
CCOc1ccc(CN2CCN(CC3=Cc4cccc(OC)c4OC3)CC2CCO)cc1 (centres undefined)	78.3*	6.0	i	0.01	-13.0
O=C(NC1CC2CCC(C1)N2C(=O)NCc1ccccc1)NC12CC3CC(CC(C3)C1)C2 (centres undefined)	0.8	2.9	i	-0.05	3.2
CCOC(=O)c1c2n(c3ccc(O)cc13)CCCCC2	11.0	10.2	i	1.07	85.7*
COc1ccc(-c2nsc3c(SCC(=O)Nc4cc(C)ccc4C)ncnc23)cc1	-2.7	4.4	i	·	-16.0
COc1ccc(-n2nc([N+](=O)[O-])c(=NCCc3ccccc3)n2O)cc1	96.0*	5.1	i	-0.17	-10.3
COCc1cc(=O)[nH]c(Nc2nc3ccc(C)cc3o2)n1	99.2*	34.6	+	-0.34	72.4
CCOC(=O)c1c(NC(=O)C[n+]2ccc(Cc3ccccc3)cc2)sc(C)c1C	52.5*	11.8	i	0.55	-38.1
O=C(Nc1nnc(SCc2ccc(F)cc2)s1)C1CC(=O)N(Cc2ccccc2)C1 (centres undefined)	54.4*	-16.6	i	-0.2	1.3
CC(=O)Nc1ccc(C(O)(C(F)(F)F)C(F)(F)F)cc1	-5.4	-1.2	i	1.13	-57.1
S=C(N/N=C/c1cccc2ccccc12)Nc1cccc(Cl)c1	·	·	·	-0.03	·
Nc1ccc(C(O)(C(F)(F)F)C(F)(F)F)cc1	-6.5	13.9	i	-0.56	28.1
Cc1cccc(N=N/C(=C\O)C(=O)c2cccs2)c1	76.3*	30.7	i	0.24	-31.2
Cn1c(-c2c(N)n(-c3ccccc3)c3nc4ccccc4nc23)nc2ccccc21	75.3*	58.9*	+	0.08	3.2
O=C(/C=C/c1ccccc1)c1ccccc1	17.1	-1.9	i	·	40.9
O=C1c2ccccc2C(=O)N1CC#CCN1CCN(C(c2ccccc2)c2ccccc2)CC1	2.3	67.6*	i	0.64	-14.3
Cc1cc(OCCCCCn2ccnc2)cc(C)c1Cl	98.6*	46.8	i	·	·
O=C(Nc1ccc(Cl)c(Cl)c1)N(CCCN1CCOCC1)Cc1cccs1	41.9	19.4	i	-2.09	·
CC(C)(C)C1CCC(OCC(O)CN2CCN(c3ccccc3)CC2)CC1 (centres undefined)	91.5*	-9.3	i	-0.73	-18.9
CC(C)NCC(O)COCc1ccc(Cl)cc1 (centres undefined)	-3.2	5.0	i	0.1	33.3
SMILES	Lmaj promast	WT yeast gro inh	Autophagy mod	Insulin prom up	Insulin prom inh
CCN(CC)CCNC(C(=O)Nc1cccc(C(C)=O)c1)c1ccccc1 (centres undefined)	7.9	-8.8	i	0.27	-7.1
COc1ccc(C(=O)Nc2nc3c(s2)Cc2cc(OC)ccc2-3)cc1	96.3*	2.9	i	-0.11	23.1
CC(C)(C)c1cnnn1-c1ccc(C=O)cc1	2.5	-4.5	i	·	66.7
CC(C)CNC(=O)C1CCN(Cc2ccc(OCc3ccccc3)cc2)CC1	31.9	26.0	i	-0.37	-41.2
COCCCN1CN(S(=O)(=O)c2cccs2)c2nc3ccccc3nc21	·	·	·	0.31	·
C=C(C)CNC(=S)N=Nc1c(O)[nH]c2ccc([N+](=O)[O-])cc12	78.3*	5.4	i	-2.77	-33.3
CC(OC(=O)c1ccccc1NS(=O)(=O)c1cccc(N)c1)C(=O)N(C)Cc1ccccc1 (centres undefined)	81.5*	-1.4	i	0.28	-52.8
Cn1c(Cc2ccccc2)nnc1SCC(=O)c1ccc(Br)s1	12.5	62.7*	i	0.36	95.5*
N#C/C(=C\c1ccccc1)C(=O)N(c1ccccn1)C1CCCCC1	14.2	26.8	i	-0.09	31.2
Cc1ccc(NC(=O)c2ccc([N+](=O)[O-])o2)cc1S(=O)(=O)N1CCOCC1	99.3*	0.8	i	-1.28	-9.1
CCN(CC)CCNC(=O)c1ccc2c(c1NCCO)C(=O)c1ccccc1C2=O	·	·	·	0.39	·
CN(C)C(=O)c1cn(-c2ccccc2)nc1-c1cccs1	54.0*	5.5	i	·	0.0
CN(C)S(=O)(=O)c1ccc(-c2csnn2)s1	-6.0	12.8	i	·	-5.7
Cc1nn(C)cc1C(C(=O)NC1CCCCC1)N(C(=O)Cc1cccs1)c1ccc(C(C)C)cc1 (centres undefined)	13.4	-2.0	i	·	-200.0
Cn1c(SCC(=O)NNC(=O)c2ccc(Cl)cc2)nnc1-c1cccnc1	-5.4	-9.0	i	-0.31	18.2
COc1ccc(Cn2c(-c3ccc(OC)c(O)c3)nc3ccccc32)cc1O	15.1	-14.0	i	-0.29	19.1
O=C(Oc1ccc2c(=O)c(Cl)coc2c1)c1ccncc1	-5.7	2.2	i	-0.11	81.8*
COc1ccc(N(CC(=O)Nc2ccc3c(c2)OCO3)S(=O)(=O)c2ccc(F)cc2)cc1	8.4	0.1	+	-0.33	-3.1
O=c1[nH]c(CN2CCN(c3ccccc3)CC2)nc2scc(-c3ccccc3)c12	67.2*	32.9	i	0.23	-131.2
COc1ccc(CCN=C(NS(=O)(=O)c2ccccc2)c2ccccc2)cc1OC	-6.4	-7.5	i	·	-26.7
COCCCNC(=O)C(=O)C1C(=O)Nc2ccccc21 (centres undefined)	-8.8	-8.3	i	0.56	·
CN1C(=O)/C(=C/c2ccccc2OCc2cccc(F)c2)N(C)C1=S	80.2*	15.2	i	0.5	-5.1
COc1ccc(-c2nnc(SC(C)C(=O)Nc3c(C)n(C)n(-c4ccccc4)c3=O)o2)cc1 (centres undefined)	-5.4	9.9	i	-0.35	-26.3
CCN(Cc1ccccc1)C(c1ccccn1)c1nnnn1C1CCCCC1 (centres undefined)	33.5	7.8	i	·	53.9
Cc1c(Cl)c([N+](=O)[O-])nn1CCCC(=O)NCCc1ccccc1	0.1	-10.5	i	-0.29	-109.1
SMILES	Lmaj promast	WT yeast gro inh	Autophagy mod	Insulin prom up	Insulin prom inh
CC(C)C(=O)N1CCN(c2ccc(NC(=O)c3ccc([N+](=O)[O-])o3)cc2)CC1	99.1*	16.8	+	0.46	·
NC(=S)N/N=C/C=C/c1ccccc1	1.5	7.5	i	·	·
CCOC(=O)C1=C(O)/C(=C/c2ccccn2)SC1=Nc1ccc(Cl)cc1	65.3*	20.9	i	-1.31	7.1
Cn1cccc1/C=C1\CCc2ccccc2C1=O	-2.2	59.7*	i	-0.11	-53.3
CCN1CCc2c(sc(NC(=O)c3ccc(S(=O)(=O)N4CCOCC4)cc3)c2C(=O)OC)C1	76.5*	10.5	i	-0.13	19.4
CC(=O)N1CCN(c2ccc(NC(=O)c3ccc(C(C)(C)C)cc3)cc2)CC1	96.8*	-21.2	i	0.46	-4.8
